Bioassay records (PubChem BioAssay)
JMJD2A Tudor inh – blocks the human JMJD2A Tudor domain; AlphaScreen JMJD2A-Tudor / H3K4me3 peptide binding; O75164; Potency, µM (doses to about 114 µM), inactives show at the highest dose activity change, negative = inhibition, actives largely listed as inhibitors; hit rate 4.4% among 390,000; also: % is scaled to controls: 0 for no effect and ±100 for the full control effect; nearly all actives have a fitted effect of over 50% in size
BAZ2B block – inhibitors of human BAZ2B bromodomain | AlphaScreen BAZ2B-H3K14Ac peptide displacement | hit rate 4.4% among 360,000 | AID 504333 | Potency, µM (doses to about 114 µM), inactives show at the highest dose activity change, negative = inhibition, hits mostly inhibitors; also: % is scaled to controls: 0 for no effect and ±100 for the full control effect; nearly all actives have a fitted effect of over 60% in size
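In this displacement format the biotinylated H3(5-23) peptide acetylated at Lys14 serves as ligand at 50 nM, with BAZ2B at 50 nM in PBS pH 7.4 containing 0.01% Tween-20. Donor and acceptor beads are 10 ug/mL final.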
HP1b binding inh – HP1-beta chromodomain-methylated histone interaction inhibition. hit rate 0.56% among 390,000. Potency, µM (doses to about 114 µM), inactives show at the highest dose activity change, negative = inhibition, actives largely listed as inhibitors. AlphaScreen HP1-beta / biotin-H3K9me3 peptide binding. P83916; also: nearly all actives have a fitted effect of over 70% in size
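HP1-beta protein (50 nM final) preincubated 30 min at room temperature with biotinylated H3(1-18)K9me3 peptide (50 nM) in PBS pH 7.4, 0.01% Tween-20, then compound added for 30 min. AlphaScreen streptavidin donor/nickel chelate acceptor beads (10 ug/mL final), 30 min dark, luminescence read.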
Sfp inh – blocks B. subtilis Sfp PPTase activity. Q9F4F7. Biochemical Sfp PPTase activity, qHTS. Potency, µM, for inactives: largest response in the series, negative = inhibition, most hits filed as inhibitors. hit rate 3.5% among 310,000. AID 1490;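 also: the enzyme is Sfp with the accession as filed and its product quenches rhodamine fluorescence; 0% = enzyme reaction without inhibitor and -100% = no enzyme wells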
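Fluorescence-quenching assay: 15 nM Sfp-PPTase preincubated 15 min at room temperature with compound, then 5 uM rhodamine-CoA and 12.5 uM BHQ-2-labelled YbbR peptide added. Fluorescence (ex 525/em 598 nm) read at start and after 30 min; difference gives rate.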
G9a inh – G9a (human) methyltransferase inhibition | G9a H3K9 monomethylation, AlphaScreen, 2 h | Potency, µM (top dose mostly 102 µM), without a hit: top-dose activity, negative = inhibition, usual class: inhibitors | hit rate 8.8% among 350,000; also: % is scaled to controls: 0 for no effect and ±100 for the full control effect; nearly all actives have a fitted effect of over 75% in size
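Methyltransferase reactions run at room temperature for 2 h (20 nM enzyme, 500 nM biotin-H3K9 peptide, 20 uM SAM) after a 15 min compound preincubation; product detected by AlphaScreen beads and anti-H3K9me1 antibody.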
PLK1 PBD block – PLK1 (human) polo-box domain binding inhibition. P53350. Plk1 PBD binding of FITC phosphopeptide, fluorescence polarization. Potency, µM, for inactives: max response, negative = inhibition, actives largely listed as inhibitors. hit rate 2.8% among 360,000. AID 720504; also: series mostly up to about 57 µM; % is scaled to controls: 0 for no effect and ±100 for the full control effect; nearly all actives have a fitted effect of over 65% in size
* marks the source's active call; other numbers are inactive results; ! = not confirmed by another sample; [ ] = remark or other dose. Compounds with a hit are over-represented: about 12% of the library has one in this group of screens. Calls follow the shape of the dose curve; as a rule, active = well fitted curve in the direction sought with a large enough effect; inconclusive = small, poorly fitted or top-dose-only effect, or another doubt; inactive = no such curve, though single readings can be large; an effect the other way counts as inactive or inconclusive. Potency is read from the fitted curve at half-maximal effect.

Screening Cc1ccccc1N=Cc1cc2c(cc1[N+](=O)[O-])OCO2 returned JMJD2A Tudor inh inconclusive, BAZ2B block inconclusive, HP1b binding inh -27.7%, Sfp inh -10.1%, G9a inh 44.7µM* and PLK1 PBD block -12.6%.
Screening N[C@@H](Cc1c[nH]c2ccc(O)cc12)C(=O)O returned JMJD2A Tudor inh inconclusive, BAZ2B block inconclusive, HP1b binding inh -21.0%, Sfp inh -25.9%, G9a inh 8.44µM*! and PLK1 PBD block -20.3%.
For COC(=O)c1ccc(S(N)(=O)=O)o1 the results were JMJD2A Tudor inh 0.4%, BAZ2B block -1.0%, HP1b binding inh 29.7%, Sfp inh 7.1%, G9a inh 20.0%[59 µM] and PLK1 PBD block -8.9%.
For Cc1cc(/C(=N/O)C(C)(C)NO)ccc1Cl the results were JMJD2A Tudor inh 20µM*, BAZ2B block -8.4%, HP1b binding inh -17.9%, Sfp inh -9.9%, G9a inh inconclusive and PLK1 PBD block -5.7%.
Screening O=C(c1ccc(Cl)cc1)c1cn(Cc2ccccc2)c2cc3c(cc2c1=O)OCCO3 returned JMJD2A Tudor inh -17.5%, BAZ2B block -20.5%[57.1 µM], HP1b binding inh 7.8% and G9a inh -13.7%[59 µM].
For COc1ccc(C)cc1Nc1n[n+](-c2ccccc2)c(-c2cc(OC)c(OC)cc2Br)s1 the results were JMJD2A Tudor inh inconclusive, BAZ2B block 50.1µM*, HP1b binding inh 19.0%, Sfp inh -27.6%, G9a inh 39.8µM* and PLK1 PBD block -25.1%.
For Cc1ccsc1/C=C(\C#N)C(=O)Nc1c(C)n(C)n(-c2ccccc2)c1=O the results were JMJD2A Tudor inh -13.5%, BAZ2B block -30.8%, HP1b binding inh 30.4%, Sfp inh -30.0%, G9a inh inconclusive and PLK1 PBD block -8.2%.
`CC(=O)Nc1ccc(S(=O)(=O)NC(C)c2ccncc2)cc1` (configuration not stated) gave JMJD2A Tudor inh -6.0%, BAZ2B block 9.2%, HP1b binding inh 28.5%, G9a inh inconclusive and PLK1 PBD block 1.0%.
Screening Cc1ccc(NC(=O)c2cc(C)n(-c3ccccc3)c2C)cc1 returned JMJD2A Tudor inh -29.8%, BAZ2B block inconclusive, HP1b binding inh -18.1%, Sfp inh 0.3%, G9a inh inconclusive and PLK1 PBD block 2.5%.
COc1ccc(C2CC(c3cccs3)=NN2S(C)(=O)=O)cc1OC (configuration not stated) was read as JMJD2A Tudor inh 3.4%, BAZ2B block -9.4%, HP1b binding inh 16.8%, Sfp inh 13.4% and PLK1 PBD block -4.4%.
Screening COc1cccc(CNC(=O)CCC2CCCN(C(=O)c3cc(C)on3)C2)c1 (configuration not stated) returned JMJD2A Tudor inh -13.7%, BAZ2B block -1.9%, HP1b binding inh 25.5%, Sfp inh 6.2%, G9a inh 6.8% and PLK1 PBD block -2.6%.
For CCN(CC(=O)Nc1cccc(S(=O)(=O)N(C)c2ccccc2)c1)Cc1cccs1 the results were JMJD2A Tudor inh -6.0%, BAZ2B block -31.8%, HP1b binding inh 20.8%, G9a inh 9.8%[59 µM] and PLK1 PBD block -3.8%.
COc1cccc(NC(=O)CSc2nnc(Cc3cccn3C)n2-c2ccc(F)cc2)c1 was read as JMJD2A Tudor inh inconclusive, BAZ2B block 50.1µM*, HP1b binding inh 13.5%, Sfp inh -15.2%, G9a inh inconclusive and PLK1 PBD block -5.2%.
For COc1ccc(NC(=O)N2CC3(CCN(S(C)(=O)=O)CC3)C2)cc1 the results were Sfp inh -1.2% and G9a inh 6.8%[12.7 µM].
Screening Cc1cn2c(=O)cc(COc3cccc(NC(=O)c4ccccc4Cl)c3)nc2s1 returned JMJD2A Tudor inh -9.9%, BAZ2B block -19.3%, HP1b binding inh 23.9% and G9a inh -17.1%[59 µM].
For O=C(Nc1ccc(F)cc1)c1ccccc1F the results were JMJD2A Tudor inh 6.0%, BAZ2B block -30.9%, HP1b binding inh 19.8%, Sfp inh 2.0%, G9a inh -0.5%[59 µM] and PLK1 PBD block -3.4%.
Screening CC(=O)N1CCN(CCN=CC2=C(O)CC(c3ccc(Cl)cc3)CC2=O)CC1 (configuration not stated) returned JMJD2A Tudor inh -12.3%, BAZ2B block -6.1%, HP1b binding inh 49.7%, Sfp inh 5.9%, G9a inh 50.1µM* and PLK1 PBD block -7.4%.
Screening Cc1ccc(-n2c(-c3ccccc3)c[nH]c2=S)cc1 returned JMJD2A Tudor inh 11.2µM*, BAZ2B block -10.1%, HP1b binding inh -4.8%, Sfp inh -22.0%, G9a inh 2.82µM* and PLK1 PBD block inconclusive.
For CCOC(=O)c1c(NC(=O)/C=C/C(=O)O)sc(C)c1-c1ccc(C)c(C)c1 the results were JMJD2A Tudor inh -32.5%, BAZ2B block inconclusive, HP1b binding inh 0.2%, Sfp inh 25.1µM* and PLK1 PBD block inconclusive.
`Cc1cccc(Cn2c(=O)n(CCCCC(=O)NCc3ccc4c(c3)OCO4)c(=O)c3ccccc32)c1` gave JMJD2A Tudor inh -13.3%, BAZ2B block 3.5%, HP1b binding inh 3.7% and G9a inh 1.7%[59 µM].
`CCOc1ccc(C2C=C(c3ccc(C)cc3)Nc3ncnn32)cc1` (configuration not stated) gave BAZ2B block 12.1%, Sfp inh -29.6% and G9a inh 28.2µM*.
For CC1CCN(CCCn2c(=S)[nH]c3c(sc4ccccc43)c2=O)CC1 the results were JMJD2A Tudor inh inconclusive, BAZ2B block -25.2%, HP1b binding inh 1.3%, Sfp inh -23.5%, G9a inh 8.91µM* and PLK1 PBD block -8.2%.
`Cc1ccc2oc(-c3ccc(NC(=O)c4oc5ccc(Cl)cc5c4C)cc3)nc2c1` gave JMJD2A Tudor inh 1.0%, BAZ2B block 1.0%, HP1b binding inh 22.0% and G9a inh 4.0%[59 µM].
Cn1sc(NC(=O)c2ccccc2Cl)nc1=O was read as JMJD2A Tudor inh -14.6%, BAZ2B block -1.1%, HP1b binding inh -11.9%, Sfp inh inconclusive, G9a inh inconclusive and PLK1 PBD block 29.9µM*.
`CCCN1C(=O)C(Cc2nc3ccccc3c(=O)n2-c2ccc(OC)cc2)c2cc(C)ccc21` (configuration not stated) gave JMJD2A Tudor inh inconclusive, BAZ2B block inconclusive, HP1b binding inh 0.7% and G9a inh inconclusive.
